CHX counter: affects cycloheximide protein synthesis inhibition readout, counter-screen. 300,000 compounds, 12% hits. max response, %. cell reporter, cycloheximide protein synthesis inhibition counterscreen; in the data active = max response mostly above about 13%, no sharp cut-off; inactive = mostly below about 14%; note: read at 38.3 µM for the half of the compounds with a filed dose; 0% is about no effect
Shiga toxin inh: Shiga toxin inhibition | Vero cells, Shiga toxin protein synthesis inhibition reporter | inhibition, % at 38.7 µM | 290,000 compounds, 9.2% hits | AID 2315; in the data active = inhibition mostly above about 28%, no sharp cut-off; inactive = mostly below about 43%; note: 0% is about no effect
FMDV antiviral: foot and mouth disease virus antiviral activity; FMDV antiviral cell-based qHTS; Potency, µM (top dose mostly 57.9 µM), without a hit: at the top dose activity change, negative = inhibition, actives largely listed as inhibitors; 410,000 compounds, 1.2% hits; AID 1159524; calls by dose curve; tested in HEK293T cells; note: read-out not given here; potency is the fitted concentration of half-maximal effect; % is set by controls: 0 for no effect and ±100 for the full control effect; nearly all actives have a fitted effect of over 45% in size
Sm TGR block: inhibitors of Schistosoma mansoni thioredoxin glutathione reductase | Potency, µM (titrated, usually from 114 µM), inactives show at the highest dose activity change, negative = inhibition, actives largely listed as inhibitors | 360,000 compounds, 3% hits | Q962Y6 | purified TGR, DTNB reduction, TNB absorbance 405 nm | AID 485364; active = well fitted inhibition curve with a large enough effect; inconclusive = small, poorly fitted or top-dose-only effect; inactive = no such curve, though single readings can be large or run the other way; note: potency is the fitted concentration of half-maximal effect; % is set by controls: 0 for no effect and ±100 for the full control effect; nearly all actives have a fitted effect of over 60% in size
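Kinetic colorimetric format: TGR-catalysed, NADPH-driven DTNB reduction monitored via TNB absorbance. Enzyme dispensed at 20 nM; compound exposure 15 min at room temperature before reaction start.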
Starred values were filed as active, the others as inactive; ? = inconclusive; nt = not tested or not shown. Most compounds without a hit are left out; they make up all but 12% or so of the library.

SMILES	CHX counter	Shiga toxin inh	FMDV antiviral	Sm TGR block
Brc1ccc(-c2noc(CCc3ccccc3)n2)cc1	nt	nt	43.6%	nt
CCOc1ccc(CCNC(=O)Cn2ccc3cc(S(=O)(=O)N4CCCCC4)ccc32)cc1	nt	nt	-25.7%	2.1%
CC(C)c1ccc(OCc2nc(-c3ccccn3)no2)c(Br)c1	46.3*	66.8*	-13.4%	21.0%
Cc1ccc(NC(=O)CCCc2nnc3n(C)c(=O)c4sccc4n23)cc1F	nt	nt	1.26µM*	0.1%
Cn1cnnc1SCC(=O)Nc1ccc(OCc2ccccc2)cc1	47.6*	89.9*	48.9%	3.5%
COc1ccc(CCNc2oc(COc3ccc(Cl)cc3)nc2C#N)cc1OC	nt	nt	31.6µM*	-3.0%
N#CC(C#N)=Cc1ccc(NC(=O)c2ccc(Br)cc2)cc1	47.2*	75.3*	10.8%	2.51µM*
O=C(Nc1cccc(-c2nc3cc(Cl)ccc3o2)c1)C1CCCO1 (stereo not given)	13.9*	47.4	28.7%	-22.9%
O=C(CSc1ccc(Cl)cc1)Nc1cccc(-c2nc3ncccc3o2)c1	-0.9	5.9	14.1µM*	-8.5%
CCCCC(CC)CNC(=O)c1ccc(Cn2c(=O)[nH]c3cc(OC)c(OC)cc3c2=O)cc1 (stereo not given)	nt	nt	-3.9%	8.3%
Cc1ccccc1OCCn1cnc2c(N)ncnc21	11.4*	14.8	5.8%	5.0%
CC1(C)CC(=O)C(C=NCCN2CCN(C(=O)CCl)CC2)=C(O)C1	-0.8	18.8	-20.3%	17.8µM*
Cn1c(=O)n(C)c2cc(NC(=O)c3cc4ccccc4o3)ccc21	32.8*	88.9*	nt	7.6%
O=C(N/N=C/c1ccc[nH]1)c1ccc(COc2cccc3cccnc23)cc1	34.5*	38.7	8.91µM*	0.4%
C/C(CC(=O)Nc1cc(Cl)ccc1Cl)=N\NC(=O)COc1cccc(C)c1	-4.2	15.9	35.2%	6.2%
Cc1ccc2[nH]c3c(c2c1)CCCC3=O	17.1*	21.9	33.4%	1.3%
CCOC(=O)N1CCN(C(=O)Nc2ccc3nc(C)sc3c2)CC1	16.5*	30.7	-18.5%	1.4%
NC(=O)NC(=O)Nc1ccccc1Cl	2.8	-4.3	22.5%	-22.2%
COc1cc(C=NNc2nc3c([nH]2)c(=O)n(C)c(=O)n3C)ccc1O	nt	nt	-17.9%	nt
COc1ccc(CCNc2oc(-c3ccccc3OC)nc2C#N)cc1	9.4	1.4	-11.5%	14.1µM*
CCCCC(=O)/C=C/n1c(=S)oc2ccccc21	35.1*	44.1*	?	0.0%
CN1CCN(C(=O)c2ccc3c(c2)N(Cc2c(F)cccc2Cl)C(=O)c2ccccc2S3)CC1	nt	nt	-8.4%	-16.7%
CCc1ccccc1NC(=O)CN(C)C(=O)CSc1nnc(Nc2ccc(C)cc2)s1	-1.3	-9.0	-9.1%	4.4%
CCCC(=O)Nc1nnc(/C=C/c2ccccc2)s1	25.9*	40.4*	39.5%	-5.7%
Clc1ccc(OCCn2ccnc2)c(Cl)c1	-4.7	-8.6	9.7%	-14.2%
SMILES	CHX counter	Shiga toxin inh	FMDV antiviral	Sm TGR block
Cc1ccc(S(=O)(=O)N2CCN(Cc3noc(CCC(=O)N4CCCCC4)n3)CC2)c(C)c1	nt	nt	-20.9%	-15.3%
CCOc1ccccc1CNC(=O)Cn1nc(C)c2nn(-c3ccc(Cl)cc3)c(C)c2c1=O	nt	nt	?	5.6%
O=C(c1cc2cc([N+](=O)[O-])ccc2s1)N1CCCCC1	28.3*	35.2	43.4%	4.1%
Cc1nc2ccc(C(=O)Nc3ccccc3Cl)cc2s1	50.2*	117.9*	60.1%	?
Cc1ccc(N2CCN(C(=O)NCc3noc4ccc(C)cc34)CC2)c(C)c1	nt	nt	-13.8%	1.4%
CC(c1nccs1)N(C)C(=O)CCc1nnc(-c2ccc(-c3ccccc3)cc2)o1 (stereo not given)	26.1*	27.6	-28.6%	1.6%
C=C(C)c1cccc(C(C)(C)NC(=O)Nc2cc(C)ccn2)c1	30.2*	91.6*	?	-0.9%
CS(=O)(=O)c1nc(-c2ccc(F)cc2)cc(C(F)(F)F)n1	-5.4	23.7	28.2µM*	nt
O=C(c1cc2cc([N+](=O)[O-])ccc2s1)N1CCOCC1	10.0	11.3	5.2%	7.5%
O=C(CCNc1ccc(Cl)c(C(F)(F)F)c1)c1ccco1	11.0	17.2	-27.2%	?
CCOC(=O)/C=C/S(=O)(=O)c1ccc(NC(C)=O)cc1	17.9	30.0	?	0.316µM*
COc1ccc(CN(CCC(c2ccccc2)c2ccc(OC(C)C)cc2)C(=O)CCl)cc1OC (stereo not given)	9.7	-8.6	4.47µM*	?
CCC(=O)Nc1ccc(NC(=S)NC(=O)c2cc3ccccc3o2)cc1	0.7	16.7	6.9%	3.1%
Cc1ccc(-c2csc3nc(CSc4nnc(-c5ccc(Cl)cc5)n4C)[nH]c(=O)c23)cc1	12.9*	-9.0	0.0%	-8.6%
COc1ccc(-c2ccc(SCC(=O)c3ccccc3)nn2)cc1OC	22.0	24.0	-2.4%	-13.3%
O=C(CSc1nnc(-c2ccccc2O)o1)N1CCc2ccccc2C1	-2.3	-6.8	3.3%	0.0%
CC(C)c1nnc(NC(=O)c2nc(S(=O)(=O)Cc3ccccc3)ncc2Cl)s1	67.1*	74.9*	4.47µM*	39.8µM*
c1cnc(SCCOc2cccc3ccccc23)nc1	51.9*	78.6*	40.0%	-1.9%
Cc1nnc(NC(=O)CSc2nccn2Cc2ccc(Cl)cc2)s1	nt	nt	-0.6%	-0.2%
O=c1c2ccccc2oc2ncccc12	55.1*	57.0	28.8%	7.7%
Cc1cc(C)c2oc(-c3ccc(NC(=O)c4cc(Br)ccc4Cl)cc3)nc2c1	nt	nt	-19.2%	-9.5%
COc1ccccc1NC(=O)Cn1nnc(C(=O)Nc2ccccc2)c1N	11.4	12.1	6.3%	-0.6%
COc1ccccc1-c1cc(C(=O)NCc2ccco2)no1	37.1*	30.3	44.6%	4.8%
CC(C)Cn1cc(NC(=O)N2CCN(c3cccc(Cl)c3)CC2)c2ccccc2c1=O	nt	nt	-18.1%	?
O=c1c2c3c(sc2n(CCN2CCCCC2)c(=O)n1Cc1ccco1)CCCCC3	8.4	-4.8	-8.8%	6.8%
SMILES	CHX counter	Shiga toxin inh	FMDV antiviral	Sm TGR block
Cc1ccc(NCC(=O)N/N=C\C(Br)=C\c2ccccc2)cc1	8.6	-17.9	nt	-18.5%
CCC(C(=O)Nc1cccc(Cl)c1C)n1nc(C)c2sc3ccccc3c2c1=O (stereo not given)	nt	nt	-4.7%	-4.7%
Cc1csc2nc(COC(=O)c3ccc(NC(=O)C(C)Oc4ccccc4)cc3)cc(=O)n12 (stereo not given)	nt	nt	-18.2%	23.2%
CCOC(=O)C(=Cc1ccc(OCc2ccc([N+](=O)[O-])cc2)c(OC)c1)C(=O)OCC	43.3*	27.5	?	-8.3%
Cc1ccc(S(=O)(=O)Cc2ccc(C(=O)N3CCN(c4cc(C)ccc4C)CC3)o2)cc1	-4.6	2.6	-22.9%	0.5%
CCOc1ccc(Cn2c(CNS(=O)(=O)c3cccs3)nc3cccnc32)cc1	nt	nt	40.1%	-21.3%
COc1cc(C(=O)Nc2sc3c(c2C#N)CCCC3)c(Br)c(OC)c1OC	nt	nt	-21.6%	-0.8%
CCOC(=O)c1[nH]c(C)c(/C(O)=C2\C(=O)C(=O)N(CCN(C)C)C2c2ccc(C)o2)c1C (stereo not given)	1.4	23.9	-8.5%	28.2µM*
Cc1c(NC(=O)C(C)OC(=O)/C=C/c2ccco2)c(=O)n(-c2ccccc2)n1C (stereo not given)	-1.8	16.7	1.9%	44.7µM*
O=c1c2c3c(sc2ncn1/N=C/c1ccco1)CCCC3	12.3	75.7*	37.8%	0.2%
